Counter-ions that a name gives are not always drawn.

Consider 40 molecules from the supplement of paper PMC9950053.

This experiment relates to Danio rerio larvae (5 dpf). As to the kind of experiment: habituation (activity change first vs second 5 min of 1-s interval sound, period 17) minus DMSO control (percentage points); higher = larger habituation measure than DMSO larvae. To be noted: 10 µM; exposure time: 3 h pre-incubation + 3 h imaging. As for the experimental part: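 Wild-type 5 dpf zebrafish larvae (n=48 per drug, 96-well plates, 28.5 °C) were exposed to Tocris FDA-approved library compounds at 10 µM (0.1% DMSO) for 3 h before and 3 h during imaging. Images were taken every 6 s during visual (moving coloured lines) and acoustic stimuli, and larvae were tracked with the DeepLabCut-based Z-LaP Tracker. Each behavioural measure is the treated-group mean minus the DMSO vehicle control mean (n=844), in percentage points. This mapping covers compounds with 4-character plate codes.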
As to `Clc1ccccc1C(c1ccccc1)(c1ccccc1)n1ccnc1` [Clotrimazole], the habituation was -2.1.

Consider `Cc1cccc(CN2CCN(C(c3ccccc3)c3ccc(Cl)cc3)CC2)c1` (stereo not given) [Meclizine dihydrochloride], for which the habituation was -12.4.

As to `CCOc1ccccc1OCCN[C@H](C)Cc1ccc(OC)c(S(N)(=O)=O)c1` [Tamsulosin hydrochloride], the habituation came out at 1.59.

As to `CO[C@H]1/C=C/O[C@@]2(C)Oc3c(C)c(O)c4c(O)c(c5c(nc6cc(C)ccn65)c4c3C2=O)NC(=O)/C(C)=C\C=C\[C@H](C)[C@H](O)[C@@H](C)[C@@H](O)[C@@H](C)[C@H](OC(C)=O)[C@@H]1C` [Rifaximin], the habituation was -3.24.

On to `CC(C)c1nc(N(C)S(C)(=O)=O)nc(-c2ccc(F)cc2)c1/C=C/[C@@H](O)C[C@@H](O)CC(=O)O` [Rosuvastatin calcium], for which the habituation came to 1.27.

With `CC(=O)Oc1ccccc1C(=O)O` [Aspirin], the habituation was -4.51.

Take `CC#C[C@]1(O)CC[C@H]2[C@@H]3CCC4=CC(=O)CCC4=C3[C@@H](c3ccc(N(C)C)cc3)C[C@@]21C` [Mifepristone]: the habituation is -3.13.

`CC(C)(C(=O)c1cccnc1)c1cccnc1` [Metyrapone]: the habituation was 0.481.

Consider `Cc1ccc(O)c([C@H](CCN(C(C)C)C(C)C)c2ccccc2)c1` [Tolterodine L-tartrate], for which the habituation was -5.86.

`Brc1c(NC2=NCCN2)ccc2nccnc12`: the habituation was -6.57.

In the case of `CNC(=O)c1ccccc1Sc1ccc2c(/C=C/c3ccccn3)n[nH]c2c1` [Axitinib], the habituation was found to be 0.305.

`CC(=O)NC[C@H]1CN(c2ccc(N3CCOCC3)c(F)c2)C(=O)O1` [Linezolid]: the habituation is -3.73.

For `Cc1cc(C2CCCCC2)n(O)c(=O)c1` [Ciclopirox], the habituation was -2.51.

With `Nc1ncn([C@@H]2O[C@H](CO)[C@@H](O)[C@H]2O)c(=O)n1` [5-Azacytidine], the habituation came out at 0.429.

For `CCCCCOC(=O)Nc1nc(=O)n([C@@H]2O[C@H](C)[C@@H](O)[C@H]2O)cc1F` [Capecitabine], the habituation is -3.27.

In the case of `CC[C@H](C)C(=O)O[C@H]1C[C@@H](C)C=C2C=C[C@H](C)[C@H](CC[C@@H]3C[C@@H](O)CC(=O)O3)[C@H]21` [Lovastatin], the habituation is -2.11.

Regarding `COc1cc2nc(N3CCN(C(=O)C4COc5ccccc5O4)CC3)nc(N)c2cc1OC` (stereo not given) [Doxazosin mesylate], the habituation was 0.55.

For `CC(=O)O[C@]1(C(C)=O)CC[C@H]2[C@@H]3C=C(C)C4=CC(=O)CC[C@]4(C)[C@H]3CC[C@@]21C` [Megestrol Acetate], the habituation was -3.62.

For `CS(=O)(=O)CCNCc1ccc(-c2ccc3ncnc(Nc4ccc(OCc5cccc(F)c5)c(Cl)c4)c3c2)o1` [Lapatinib], the habituation is -1.33.

`Cc1cccc(C)c1OCC(C)N` (stereo not given) [Mexiletine hydrochloride]: the habituation amounted to 6.36.

Turning to `COC(c1ccccc1)(c1ccccc1)[C@H](Oc1nc(C)cc(C)n1)C(=O)O` [Ambrisentan], the habituation was determined as 4.59.

As to `CCCCNc1cc(C(=O)O)cc(S(N)(=O)=O)c1Oc1ccccc1` [Bumetanide], the habituation was -0.555.

As to `CCOC(=O)C1=C(COCCN)NC(C)=C(C(=O)OC)C1c1ccccc1Cl` (stereo not given) [Amlodipine besylate], the habituation is -2.71.

Regarding `CC1CNc2c(cccc2S(=O)(=O)N[C@@H](CCCNC(=N)N)C(=O)N2CC[C@@H](C)C[C@@H]2C(=O)O)C1` (stereo not given in full) [Argatroban], the habituation was -0.107.

In the case of `C[C@@H](O[C@H]1OCCN(Cc2n[nH]c(=O)[nH]2)[C@H]1c1ccc(F)cc1)c1cc(C(F)(F)F)cc(C(F)(F)F)c1` [Aprepitant], the habituation stood at 1.46.

For `COc1c(C)c2c(c(O)c1C/C=C(\C)CCC(=O)O)C(=O)OC2` [Mycophenolic acid], the habituation was 1.82.

As for `Cc1nnc(C(C)C)n1C1C[C@H]2CC[C@@H](C1)N2CC[C@H](NC(=O)C1CCC(F)(F)CC1)c1ccccc1` (stereo in doubt) [Maraviroc], the habituation was found to be 3.31.

In the case of `CN/C(=N\CCSCc1nc[nH]c1C)NC#N` [Cimetidine], the habituation worked out at 5.23.

As to `COc1ccc([C@@H]2Sc3ccccc3N(CCN(C)C)C(=O)[C@@H]2OC(C)=O)cc1` [Diltiazem hydrochloride], the habituation was -0.219.

Take `Cc1ccc(-c2cc(C(F)(F)F)nn2-c2ccc(S(N)(=O)=O)cc2)cc1` [Celecoxib]: the habituation is -9.16.

Regarding `CC/C(=C(\c1ccccc1)c1ccc(OCCN(C)C)cc1)c1ccccc1` [Tamoxifen citrate], the habituation is -7.1.

For `CCOc1nc2cccc(C(=O)O)c2n1Cc1ccc(-c2ccccc2-c2nnn[nH]2)cc1` [Candesartan], the habituation was 5.98.

Turning to `CC(C)C(=O)Nc1ccc([N+](=O)[O-])c(C(F)(F)F)c1` [Flutamide], the habituation was -15.4.

As to `O=C(O[C@@H]1C[C@@H]2C[C@H]3C[C@H](C1)N2CC3=O)c1c[nH]c2ccccc12` [Dolasetron mesylate], the habituation is 1.05.

`CCCCC1=NC2(CCCC2)C(=O)N1Cc1ccc(-c2ccccc2-c2nnn[nH]2)cc1` [Irbesartan]: the habituation was -1.18.

In the case of `CC(C)(C#N)c1cc(Cn2cncn2)cc(C(C)(C)C#N)c1` [Anastrozole], the habituation came out at 6.46.

For `C=C1[C@H](CO)[C@@H](O)C[C@@H]1n1cnc2c(=O)[nH]c(N)nc21` [Entecavir], the habituation was 1.2.

On to `Cc1ccc(NC(=O)c2ccc(CN3CCN(C)CC3)cc2)cc1Nc1nccc(-c2cccnc2)n1` [Imatinib mesylate], for which the habituation stood at 1.88.

Turning to `CCc1ccc(CCOc2ccc(CC3SC(=O)NC3=O)cc2)nc1` (stereo not given) [Pioglitazone hydrochloride], the habituation is 0.765.

For `COc1ccccc1OCCNCC(O)COc1cccc2[nH]c3ccccc3c12` (stereo not given) [Carvedilol], the habituation is -0.0437.
